Inconclusive results are not listed. Active and inactive are the calls of the source. How the source made its calls, unless noted: active means hit-call score of the fitted dose curve at least 0.9, where 1 is the maximum; inactive means score below 0.9.
What was measured:
[1] = target: Peroxisome proliferator-activated receptor gamma (Homo sapiens) (UniProt P37231); experiment: OT_PPARg_PPARgSRC1_0480: Odyssey Thera (OT) 8-hour Protein-Complementation Assay for Peroxisome Proliferator-activated Receptor Gamma / SRC-1 Co-activator (AID 2283387; active means hit-call score of the fitted dose curve at least 0.9, where 1 is the maximum;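 further: nuclear to cytoplasmic split Venus YFP fluorescence ratio reporting PPARg SRC-1 interaction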)
Sequence of Peroxisome proliferator-activated receptor gamma (Homo sapiens) (P37231 whole entry, looked up, the tested form may be a part): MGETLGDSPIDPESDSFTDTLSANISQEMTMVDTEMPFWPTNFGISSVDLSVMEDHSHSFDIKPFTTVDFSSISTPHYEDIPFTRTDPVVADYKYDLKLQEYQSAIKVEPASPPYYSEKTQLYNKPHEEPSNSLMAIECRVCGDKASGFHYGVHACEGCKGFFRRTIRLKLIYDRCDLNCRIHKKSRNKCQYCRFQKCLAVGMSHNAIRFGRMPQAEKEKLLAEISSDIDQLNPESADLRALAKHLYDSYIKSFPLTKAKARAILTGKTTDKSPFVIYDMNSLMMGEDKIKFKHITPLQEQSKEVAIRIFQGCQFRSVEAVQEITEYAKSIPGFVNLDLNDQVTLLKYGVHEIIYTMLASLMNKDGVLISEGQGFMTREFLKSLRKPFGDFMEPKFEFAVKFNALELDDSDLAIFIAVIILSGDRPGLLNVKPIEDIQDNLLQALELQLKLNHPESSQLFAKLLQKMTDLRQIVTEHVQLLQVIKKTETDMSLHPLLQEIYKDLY
Summary of the method: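 Protein-fragment complementation of split Venus YFP reports PPARg/SRC-1 interaction in HEK293T (transfected 48 h before treatment), exposed 8 h. Readout: N/C fluorescence ratio at 488 nm from imaging, Draq5 for segmentation, positive fit relative to DMSO.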

[2] = target: Peroxisome proliferator-activated receptor gamma (Homo sapiens) (UniProt P37231); experiment: OT_PPARg_PPARgSRC1_1440: Odyssey Thera (OT) 24-hour Protein-Complementation Assay for Peroxisome Proliferator-activated Receptor Gamma/ SRC-1 Co-activator (AID 2283388; active means hit-call score of the fitted dose curve at least 0.9, where 1 is the maximum;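 further: nuclear to cytoplasmic ratio of reconstituted Venus YFP fluorescence in fixed imaged cells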)
Summary of the method: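 Readout is the 488 nm N/C fluorescence ratio from fixed, Draq5-stained HEK293T cells after 24 h compound exposure. Cells carried transiently transfected PPARg and SRC-1 fused to Venus fragments, transfected 48 h before treatment.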

[3] = read-out: Tumor necrosis factor receptor superfamily member 6 (Homo sapiens) (UniProt P25445); experiment: LTEA_HepaRG_FAS: Life Technologies and Expression Analysis (LTEA) Assay for Fas cell surface death receptor (FAS) using HepaRG (AID 2283447); details: mRNA level, 48 h; actives raise or lower the signal
Summary of the method: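 FAS transcript level was measured by TaqMan qRT-PCR against three housekeeping genes after 48 h chemical exposure. Cells were HepaRG, 0.5% DMSO vehicle, with a top concentration of 100 uM and half-log dilutions over eight points, in duplicate.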

[4] = read-out: Fatty acid synthase (Homo sapiens) (UniProt P49327); experiment: LTEA_HepaRG_FASN: Life Technologies and Expression Analysis (LTEA) Assay for Fatty Acid Synthase (FASN) using HepaRG (AID 2283448); details: mRNA level, 48 h; actives raise or lower the signal;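 on AC50: differentiated human HepaRG liver cells in serum-free induction medium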
Summary of the method: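 In human HepaRG cultures, 48 h chemical exposure (up to 100 uM, 0.5% DMSO) preceded TaqMan qRT-PCR of FASN.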

[5] = read-out: Cyclin D2 (CCND2), CCND2 (gene 894); experiment: LTEA_HepaRG_CCND2: Life Technologies and Expression Analysis (LTEA) Assay for Cyclin D2 (CCND2) using HepaRG (AID 2283449); details: mRNA level, 48 h; actives raise or lower the signal
Summary of the method: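 CCND2 transcript levels, quantified by qRT-PCR and normalised to three housekeeping genes, were fitted bidirectionally against 0.5% DMSO. HepaRG cultures were dosed 48 h in duplicate with an 8-point half-log series up to 100 uM.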

[6] = read-out: Cyclin Dependent Kinase Inhibitor 1A (CDKN1A), CDKN1A (gene 1026); experiment: LTEA_HepaRG_CDKN1A: Life Technologies and Expression Analysis (LTEA) Assay for Cyclin Dependent Kinase Inhibitor 1A (CDKN1A) using HepaRG (AID 2283450); details: mRNA level, 48 h; actives raise or lower the signal
Summary of the method: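 Expression quantified by Fluidigm qRT-PCR with ACTB, GAPDH and POLR2A normalization, fitted bidirectionally against 0.5% DMSO. Cells: HepaRG, plated 48 h then treated 48 h in serum-free induction medium, top concentration 100 uM with half-log dilutions.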

[7] = read-out: Cyclin D1 (CCND1), CCND1 (gene 595); experiment: LTEA_HepaRG_CCND1: Life Technologies and Expression Analysis (LTEA) Assay for Cyclin D1 (CCND1) using HepaRG (AID 2283451); details: mRNA level, 48 h; actives raise or lower the signal;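 on AC50: differentiated human HepaRG liver cells in serum-free induction medium; TaqMan qRT-PCR transcript level normalised to ACTB GAPDH and POLR2A housekeeping genes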
Summary of the method: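 Expression of CCND1 was quantified by qRT-PCR on Fluidigm arrays using ACTB, GAPDH and POLR2A as reference genes. HepaRG cultures, plated 48 h beforehand, were dosed for 48 h at up to 100 uM (half-log, 8 points) in 0.5% DMSO.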

[8] = read-out: catalase (CAT), CAT (gene 847); experiment: LTEA_HepaRG_CAT: Life Technologies and Expression Analysis (LTEA) Assay for catalase (CAT) using HepaRG (AID 2283452); details: mRNA level, 48 h; actives raise or lower the signal;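 on AC50: TaqMan qRT-PCR signal normalized to ACTB GAPDH and POLR2A housekeeping genes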
Summary of the method: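 Expression of CAT was quantified by TaqMan qRT-PCR with ACTB/GAPDH/POLR2A normalization after 48 h chemical exposure of HepaRG. Eight-point half-log series, top 100 uM, in 0.5% DMSO; gain or loss fitted against vehicle.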

[9] = read-out: flavin-containing dimethylaniline monooxygenases 3 (FMO3), FMO3 (gene 2328); experiment: LTEA_HepaRG_FMO3: Life Technologies and Expression Analysis (LTEA) Assay for flavin-containing dimethylaniline monooxygenases 3 (FMO3) using HepaRG (AID 2283453); details: mRNA level, 48 h; actives raise or lower the signal;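 on AC50: differentiated human HepaRG liver cells in serum-free induction medium; FMO3 transcript by TaqMan qRT-PCR normalized to ACTB GAPDH and POLR2A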
Summary of the method: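 Eight-point concentration-response in serum-free HepaRG cultures (top 100 uM, 0.5% DMSO, 48 h). Read-out: FMO3 mRNA level normalized to three endogenous control genes, fitted bidirectionally versus vehicle.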

[10] = read-out: Cytochrome P450 (CYP1A1), CYP1A1 (gene 1543); experiment: LTEA_HepaRG_CYP1A1: Life Technologies and Expression Analysis (LTEA) Assay for Cytochrome P450 (CYP1A1) using HepaRG (AID 2283454); details: mRNA level, 48 h; actives raise or lower the signal
Summary of the method: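 CYP1A1 transcript levels measured by Fluidigm qRT-PCR against three housekeeping genes, 48 h after chemical dosing of human HepaRG cells (highest concentration 100 uM, half-log steps, 0.5% DMSO vehicle). Gain or loss of signal fitted relative to DMSO.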

[11] = read-out: CFLAR gene, CFLAR (gene 8837); experiment: LTEA_HepaRG_CFLAR: Life Technologies and Expression Analysis (LTEA) Assay for CFLAR gene using HepaRG (AID 2283455); details: mRNA level, 48 h; actives raise or lower the signal
Summary of the method: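 Transcript level by qRT-PCR (normalized to ACTB, GAPDH and POLR2A) after 48 h chemical exposure of HepaRG cells, top concentration 100 uM with half-log steps, 0.5% DMSO vehicle, duplicates; fitted bidirectionally against DMSO baseline.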

[12] = read-out: Forkhead box O1 (FOXO1), FOXO1 (gene 2308); experiment: LTEA_HepaRG_FOXO1: Life Technologies and Expression Analysis (LTEA) Assay for Forkhead box O1 (FOXO1) using HepaRG (AID 2283456); details: mRNA level, 48 h; actives raise or lower the signal
Summary of the method: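 FOXO1 transcript quantified by qRT-PCR after 48 h chemical exposure (top 100 uM, half-log steps, 0.5% DMSO) of HepaRG cells, housekeeping-normalized (ACTB/GAPDH/POLR2A). Changes fitted in both directions relative to vehicle.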

Measured: AC50

Sequence of Fatty acid synthase (Homo sapiens) (P49327 whole entry, looked up): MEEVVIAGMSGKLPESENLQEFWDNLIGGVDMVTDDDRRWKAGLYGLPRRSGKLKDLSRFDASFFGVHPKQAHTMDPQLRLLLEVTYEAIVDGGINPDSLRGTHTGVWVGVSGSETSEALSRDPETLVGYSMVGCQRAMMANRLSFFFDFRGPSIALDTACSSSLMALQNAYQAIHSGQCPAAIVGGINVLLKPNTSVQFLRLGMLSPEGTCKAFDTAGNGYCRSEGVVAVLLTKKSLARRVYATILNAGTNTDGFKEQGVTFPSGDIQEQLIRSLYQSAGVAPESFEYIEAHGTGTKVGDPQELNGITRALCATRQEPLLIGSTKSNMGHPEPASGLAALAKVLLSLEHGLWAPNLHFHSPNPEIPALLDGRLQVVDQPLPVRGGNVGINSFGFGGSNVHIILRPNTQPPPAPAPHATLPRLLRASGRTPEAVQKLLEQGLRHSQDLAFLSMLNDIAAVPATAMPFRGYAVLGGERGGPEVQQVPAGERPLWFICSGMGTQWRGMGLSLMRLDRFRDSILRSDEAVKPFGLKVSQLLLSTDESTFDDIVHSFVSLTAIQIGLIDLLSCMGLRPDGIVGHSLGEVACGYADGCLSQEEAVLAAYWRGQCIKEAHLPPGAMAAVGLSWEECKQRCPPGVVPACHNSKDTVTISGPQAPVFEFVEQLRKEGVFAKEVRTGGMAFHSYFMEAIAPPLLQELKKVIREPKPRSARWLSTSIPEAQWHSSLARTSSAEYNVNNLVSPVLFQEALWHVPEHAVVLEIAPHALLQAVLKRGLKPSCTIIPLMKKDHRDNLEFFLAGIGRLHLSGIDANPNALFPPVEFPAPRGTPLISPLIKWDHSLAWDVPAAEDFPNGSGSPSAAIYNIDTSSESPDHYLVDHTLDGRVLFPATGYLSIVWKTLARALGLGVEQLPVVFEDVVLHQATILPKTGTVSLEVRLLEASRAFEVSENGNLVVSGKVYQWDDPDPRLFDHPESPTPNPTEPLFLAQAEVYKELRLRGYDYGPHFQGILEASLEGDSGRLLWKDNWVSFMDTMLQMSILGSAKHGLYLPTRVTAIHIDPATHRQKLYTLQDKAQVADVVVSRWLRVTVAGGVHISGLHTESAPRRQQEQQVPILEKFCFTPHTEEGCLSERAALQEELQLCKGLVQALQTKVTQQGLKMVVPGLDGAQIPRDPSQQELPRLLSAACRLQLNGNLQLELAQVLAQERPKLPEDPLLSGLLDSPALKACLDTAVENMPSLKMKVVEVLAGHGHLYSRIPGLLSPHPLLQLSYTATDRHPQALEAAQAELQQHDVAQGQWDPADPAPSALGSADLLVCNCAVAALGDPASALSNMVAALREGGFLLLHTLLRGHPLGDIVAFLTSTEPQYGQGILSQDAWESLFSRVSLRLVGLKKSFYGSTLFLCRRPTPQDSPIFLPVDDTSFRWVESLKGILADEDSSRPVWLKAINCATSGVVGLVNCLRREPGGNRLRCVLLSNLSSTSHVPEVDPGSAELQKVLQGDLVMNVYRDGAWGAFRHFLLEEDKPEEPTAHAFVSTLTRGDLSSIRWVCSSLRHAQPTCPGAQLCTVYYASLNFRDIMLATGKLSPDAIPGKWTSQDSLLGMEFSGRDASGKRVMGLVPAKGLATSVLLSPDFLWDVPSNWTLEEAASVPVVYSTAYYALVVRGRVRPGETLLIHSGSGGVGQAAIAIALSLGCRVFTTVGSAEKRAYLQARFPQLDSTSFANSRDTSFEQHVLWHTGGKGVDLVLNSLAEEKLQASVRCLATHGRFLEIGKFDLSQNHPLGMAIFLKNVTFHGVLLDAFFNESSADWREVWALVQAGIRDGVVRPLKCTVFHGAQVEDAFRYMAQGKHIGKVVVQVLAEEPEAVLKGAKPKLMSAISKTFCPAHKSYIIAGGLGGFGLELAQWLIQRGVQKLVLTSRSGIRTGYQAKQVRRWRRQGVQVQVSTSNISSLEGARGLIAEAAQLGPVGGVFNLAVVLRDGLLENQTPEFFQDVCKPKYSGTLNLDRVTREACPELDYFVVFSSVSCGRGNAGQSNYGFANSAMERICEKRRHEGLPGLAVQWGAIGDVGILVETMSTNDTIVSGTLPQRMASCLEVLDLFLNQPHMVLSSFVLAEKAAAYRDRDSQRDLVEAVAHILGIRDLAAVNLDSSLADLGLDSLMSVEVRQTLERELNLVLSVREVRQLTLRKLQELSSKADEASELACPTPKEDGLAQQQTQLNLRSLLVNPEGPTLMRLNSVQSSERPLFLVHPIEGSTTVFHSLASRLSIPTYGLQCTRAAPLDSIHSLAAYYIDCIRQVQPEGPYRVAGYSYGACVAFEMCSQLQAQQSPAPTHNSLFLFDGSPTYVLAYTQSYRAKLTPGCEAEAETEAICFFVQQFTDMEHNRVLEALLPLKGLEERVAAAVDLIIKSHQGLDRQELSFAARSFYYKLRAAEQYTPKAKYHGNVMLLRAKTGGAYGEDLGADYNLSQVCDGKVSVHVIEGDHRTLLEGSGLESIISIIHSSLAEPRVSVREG

O=S(=O)(O)C(F)(F)C(F)(F)C(F)(F)C(F)(F)F
not listed: [12]
inactive: all other assays above

CN(C)c1nc(=O)n(C2CCCCC2)c(=O)n1C
active: [10] 50 µM
inactive: all other assays above

COS(=O)(=O)OC
active: [10] 25.5 µM
not listed: [12]
inactive: all other assays above

CN(C)CCO
not listed: [12]
inactive: all other assays above

Clc1ccc(Cl)cc1
not listed: [12]
inactive: all other assays above

C=CC(=O)NCNC(=O)C=C
active: [10] 25 µM
not listed: [5] | [12]
inactive: all other assays above

CCC(C)(c1ccc(O)cc1)c1ccc(O)cc1
active: [4] 70.5 µM | [11] 71.4 µM
not listed: [12]
inactive: all other assays above

CC(C)C(=O)OCC(C)(C)C(OC(=O)C(C)C)C(C)C (stereo not given)
not listed: [5] | [12]
inactive: all other assays above

O=S(=O)(O)C(F)(F)C(F)(F)C(F)(F)C(F)(F)C(F)(F)C(F)(F)F
active: [8] 7.16 µM | [10] 50 µM
inactive: all other assays above

O=C(O)C(F)(F)C(F)(F)C(F)(F)C(F)(F)C(F)(F)C(F)(F)C(F)(F)C(F)(F)F
inactive: [1] | [2] | [10] | [11]
active: [3] 69.2 µM | [4] 94.2 µM | [6] 79.9 µM | [7] 50 µM | [8] 85 µM | [9] 79.7 µM

CC(C)(O)C(=O)Nc1ccc([N+](=O)[O-])c(C(F)(F)F)c1
active: [3] 0.0219 µM | [5] 0.0398 µM | [10] 0.0423 µM
not listed: [1] | [2] | [12]
inactive: all other assays above

O=C(O)C(F)(F)C(F)(F)C(F)(F)C(F)(F)C(F)(F)F
active: [9] 2.34 µM | [10] 50 µM
inactive: all other assays above

CC(c1ccc(O)cc1)(c1ccc(O)cc1)c1ccc(O)cc1
active: [3] 91.1 µM | [4] 32.1 µM | [6] 50 µM | [7] 24.1 µM | [8] 50 µM | [9] 74.5 µM | [10] 15.8 µM | [11] 64.5 µM
inactive: [1] | [2]

CO/C=C(/C(=O)OC)c1ccccc1COc1cccc(C(F)(F)F)n1
active: [3] 9.8 µM | [4] 9 µM | [6] 9.85 µM | [7] 50 µM | [8] 6.81 µM | [9] 20.9 µM | [10] 8.52 µM | [11] 18.8 µM
inactive: [1] | [2]

CCCCCCCCCc1ccc(O)cc1
active: [10] 50 µM
inactive: all other assays above

O=C(NC(=O)c1cc(F)c(F)cc1Cl)Nc1cc(F)ccc1N1CCC(C(=O)O)CC1
active: [10] 25 µM
inactive: all other assays above

c1ccc(-c2ccccc2)cc1
not listed: [3] | [12]
inactive: all other assays above

ClC(Cl)=C(c1ccc(Cl)cc1)c1ccc(Cl)cc1
active: [4] 50 µM | [10] 36.8 µM
not listed: [12]
inactive: all other assays above

CCC(C)c1cc([N+](=O)[O-])cc([N+](=O)[O-])c1O (stereo not given)
inactive: [1] | [2]
active: [3] 2.25 µM | [4] 1.16 µM | [6] 7.37 µM | [7] 11.1 µM | [8] 1.38 µM | [9] 2.51 µM | [10] 85.7 µM | [11] 1.5 µM
